# Results as given in PubChem BioAssay.
# Tested on: not listed separately
# Test: probe aInhba binding on compound microarray – biochemical, small-molecule microarray, 635/667 nm fluorescence, primary screen (AID 1148);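 further: score merges 667nm spot fluorescence with signal-to-noise for antibody binding to printed compounds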
# Details: higher = more signal
row,Structure (SMILES),composite z-score
1,CON=C(C)CCN1CCCCc2nc(C)c(C)cc21,-0.0131
2,C=CC[C@@H]1C=C[C@H](ON=CC[C@@H]2C=C[C@H](OC(C)=O)[C@@H](COC(C)=O)O2)[C@@H](CO)O1,0.113
3,C[C@@H]1CC[C@@H](C(=O)O)N[C@H]1c1cccc(N2CCOCC2)c1,-0.273
4,CC(=O)OC[C@H]1O[C@H](CC=NOC[C@@H](O)COCc2ccco2)C=C[C@@H]1OC(C)=O,-0.183
5,CC(CCN1CCc2nc(-c3ccccc3)c(-c3ccccc3)cc2C1)=NO[C@H](C)c1cn([C@H](CO)Cc2ccccc2)nn1,-0.0494
6,CCOC(=O)CCN1C(=O)[C@H]2[C@H]3[C@H](O)[C@H](O)CC(=NNC(=O)OCc4ccc(OC)cc4)[C@H]3CC[C@H]2C1=O,-0.257
7,CC(=O)OC[C@H]1O[C@@H](ON=C(C)CCC(=O)OC[C@H]2O[C@H](C#Cc3ccccc3)C=C[C@@H]2Oc2ccc(C)cc2)[C@H](OC(C)=O)[C@@H](OC(C)=O)[C@@H]1OC(C)=O,-0.082
8,O=C1CCCC=C1C(O)c1ccc([N+](=O)[O-])cc1 (centres undefined),-0.212

# Molecular target: Torsin-1A (Homo sapiens) (UniProt O14656)
# Sequence (O14656 whole entry, looked up): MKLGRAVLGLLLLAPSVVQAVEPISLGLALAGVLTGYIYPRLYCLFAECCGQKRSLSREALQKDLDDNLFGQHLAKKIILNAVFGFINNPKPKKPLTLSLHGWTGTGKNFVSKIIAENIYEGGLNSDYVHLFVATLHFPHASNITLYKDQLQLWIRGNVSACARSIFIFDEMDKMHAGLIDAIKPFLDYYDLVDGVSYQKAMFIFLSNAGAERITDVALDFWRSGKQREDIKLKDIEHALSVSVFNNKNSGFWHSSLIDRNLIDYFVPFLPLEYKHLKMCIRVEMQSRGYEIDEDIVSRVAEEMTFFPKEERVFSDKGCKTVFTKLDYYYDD
# Test: TOR1A wild-type binding on microarray – cell lysate, small-molecule microarray, lysate, 635/667 nm, primary screen (AID 1149)
# Details: COS7 hTOR1A-WT lysate, 635 nm fluorescence, higher = more signal
row,Structure (SMILES),composite z-score
1,CCOC(=O)[C@H](Cc1ccccc1)NC(=O)CCC1CC(OC(=O)NCc2ccc3c(c2)OCO3)CC2(CCCC(COC(=O)NCCOC)O2)O1 (some centres undefined),0.351
2,CCOC(=O)[C@H](Cc1ccccc1)NC(=O)CCC1CC(OC(=O)NCc2ccc3c(c2)OCO3)CC2(CCCC(COC(=O)NCCCN3CCCC3=O)O2)O1 (some centres undefined),0.408
3,COC(=O)[C@H](C)NC(=O)CCC1CC(OC(=O)NCCc2ccc(F)cc2)CC2(CCCC(COC(=O)NCCOc3ccccc3)O2)O1 (some centres undefined),0.37
4,O=C1CCCC=C1C(O)C1CCCCC1 (centres undefined),-0.19
5,CCOC(=O)NN=C1C[C@@H](O)[C@@H](O)[C@@H]2[C@@H]3C(=O)N(c4ccc(F)cc4F)C(=O)[C@@H]3CC[C@H]12,0.49
6,CC(=O)OC[C@H]1O[C@H](CC=NO[C@@H](C)c2cc(-c3c(C)cc(C)cc3C)no2)C=C[C@@H]1OC(C)=O,0.213
7,CCOC(=O)CCN1C(=O)[C@H]2[C@H]3[C@H](O)[C@H](O)CC(=NO[C@@H]4O[C@H](CO)[C@@H](O)[C@H](O)[C@H]4O)[C@H]3CC[C@H]2C1=O,0.629
8,CCOC(=O)[C@H](CC(C)C)NC(=O)CCC1CC(OC(=O)NCCc2ccc(F)cc2)CC2(CCCC(COC(=O)NCc3cccc(C(F)(F)F)c3)O2)O1 (some centres undefined),0.0857
9,C[C@H]1CC[C@@H](C(=O)O)N[C@@H]1c1cccc(N2CCCC2=O)c1,0.203
10,CC(=O)OC[C@H]1O[C@@H](ON=C2[C@H]3CCn4c(=O)n(-c5ccccc5)c(=O)n4[C@H]3[C@H](O)[C@@H]3O[C@H]23)[C@H](OC(C)=O)[C@@H](OC(C)=O)[C@@H]1OC(C)=O,0.0264
11,CCOC(=O)[C@H](CC(C)C)NC(=O)CCC1CC(OC(=O)NCCc2ccc(F)cc2)CC2(CCCC(COC(=O)NCCCN3CCCC3=O)O2)O1 (some centres undefined),1.66
12,CC(CCC(=O)OC[C@H]1O[C@H](C#Cc2ccccc2)C=C[C@@H]1Oc1ccc(C)cc1)=NOC[C@@H](C)[C@H](OCc1ccccc1)C(C)C,-0.705
13,CCOC(=O)[C@H](Cc1ccccc1)NC(=O)CCC1CC(OC(=O)NCc2cccc3ccccc23)CC2(CCCC(COC(=O)NCCc3ccccc3OC)O2)O1 (some centres undefined),0.265
14,COC(=O)[C@H](C)NC(=O)CCC1CC(OC(=O)NCCc2ccc(F)cc2)CC2(CCCC(COC(=O)NCCc3ccccc3OC)O2)O1 (some centres undefined),0.284
15,CCOC(=O)NN=C1C[C@@H](O)[C@@H](O)[C@@H]2[C@@H]3C(=O)N(C[C@@H]4CCCO4)C(=O)[C@@H]3CC[C@H]12,0.715
16,CON=C1c2cc(OC)ccc2O[C@H](c2cccc(OC)c2)[C@H]1O,0.195
17,COC(=O)[C@H](C)NC(=O)CCC1CC(OC(=O)NCc2ccc3c(c2)OCO3)CC2(CCCC(COC(=O)NCCC(C)C)O2)O1 (some centres undefined),0.245
18,C[C@H]1C=CCC(=O)OC[C@H](C)C(=O)N2CCC[C@H]2C(=O)OC1,3.32

row,Structure (SMILES),composite z-score
1,CCCNC(=O)OC[C@H]1O[C@H](CCON=C2C[C@@H](O)[C@@H](O)[C@@H]3[C@@H]4C(=O)N(CC)C(=O)[C@@H]4CC[C@@H]23)C=C[C@@H]1Oc1ccc(OC)cc1,0.509
2,COC(=O)[C@@H]1CC[C@H](C)[C@@H](c2ccc(C)cc2)N1C(=O)c1ccc(C=NO[C@@H](C)c2cc(-c3c(C)cc(C)cc3C)no2)cc1,1.62
3,CC(C)(C)N1C(=O)[C@H]2[C@H]3[C@H](O)[C@H](O)CC(=NNC(=O)OCc4ccccc4)[C@H]3CC[C@H]2C1=O,0.436
4,CO[C@@H]1COC(=O)CC=C[C@H](C)[C@H](OC)COC(=O)[C@@H]2CCCN2C(=O)CC=C[C@H]1C,0.719
5,Cc1cc2c(nc1C)CCCCN2CC(O)CN1CCCc2nc(-c3ccc(Br)cc3)ccc21 (centres undefined),0.0636
6,COc1ccc(O[C@H]2C=C[C@@H](C#Cc3ccccc3)O[C@@H]2CO)cc1,-0.0668
7,C#CCCCON=C1C[C@@H](O)[C@@H](O)[C@@H]2[C@@H]3C(=O)N(C[C@@H]4CCCO4)C(=O)[C@@H]3CC[C@H]12,0.372
8,O=C1[C@H]2[C@H]3[C@H](O)[C@H](O)CC(=NO[C@@H]4O[C@H](CO)[C@@H](O)[C@H](O)[C@H]4O)[C@@H]3CC[C@H]2C(=O)N1c1cccc(Oc2ccccc2)c1,0.787
9,CC#CCOCCC=C1c2ccccc2[C@@H](OC)[C@@H]1C,0.147
10,CCOC(=O)[C@H](CC(C)C)NC(=O)CCC1CC(OC(=O)NCc2ccc3c(c2)OCO3)CC2(CCCC(COC(=O)NCCOc3ccccc3)O2)O1 (some centres undefined),0.314
11,CON=C(C)CCN1CCCCc2nc(C)c(C)cc21,1.5
12,C=CC[C@@H]1C=C[C@H](ON=CC[C@@H]2C=C[C@H](OC(C)=O)[C@@H](COC(C)=O)O2)[C@@H](CO)O1,-0.161
13,C[C@@H]1CC[C@@H](C(=O)O)N[C@H]1c1cccc(N2CCOCC2)c1,0.482
14,CC(=O)OC[C@H]1O[C@H](CC=NOC[C@@H](O)COCc2ccco2)C=C[C@@H]1OC(C)=O,3.67
15,CC(CCN1CCc2nc(-c3ccccc3)c(-c3ccccc3)cc2C1)=NO[C@H](C)c1cn([C@H](CO)Cc2ccccc2)nn1,0.824
16,CCOC(=O)CCN1C(=O)[C@H]2[C@H]3[C@H](O)[C@H](O)CC(=NNC(=O)OCc4ccc(OC)cc4)[C@H]3CC[C@H]2C1=O,0.306
17,CC(=O)OC[C@H]1O[C@@H](ON=C(C)CCC(=O)OC[C@H]2O[C@H](C#Cc3ccccc3)C=C[C@@H]2Oc2ccc(C)cc2)[C@H](OC(C)=O)[C@@H](OC(C)=O)[C@@H]1OC(C)=O,0.513
18,O=C1CCCC=C1C(O)c1ccc([N+](=O)[O-])cc1 (centres undefined),0.911
